Experimental findings from PubChem BioAssay are described below.

Structures are written as SMILES. Calls of active or inactive are those of the source.

Assay [1] deals with Plasmodium falciparum Sir2 (PF13_0152, Sir2A). In words: Plasmodium falciparum Sir2A binding compounds – biochemical, small-molecule microarray, 635 nm fluorescence, primary screen (AID 1098).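 Further: score merges spot fluorescence intensity with its signal-to-noise ratio.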 The conditions noted are these: fluorescence 635 nm, higher = more signal.
The nature of assay [2]: probe aDKK1 binding to arrayed compounds – biochemical, biotinylated probe, 635/667 nm fluorescence, primary screen (AID 1099).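 Further: score merges 667nm spot fluorescence with signal to noise across triplicate slides.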 Conditions: small-molecule microarray, higher = more signal.
The nature of assay [3]: probe aCHRDL2 binding to arrayed compounds – biochemical, biotinylated probe, 635/667 nm fluorescence, primary screen (AID 1100). The conditions noted are these: small-molecule microarray, higher = more signal.
The nature of assay [4]: change in splice reporter luminescence, either direction, cell-based, HEK293, spliceosome inhibition project, primary screen (AID 1101).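 Further: HEK293 cells carrying a splicing-competent luciferase reporter gene; test concentration not given here.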 Conditions: HEK293 splicing luciferase reporter, 24 h, higher = more signal, called active from +8 up or from −8 down. In general terms: A reporter such as luciferase makes a cellular process visible.
The target in assay [5] is Fibroblast growth factor 10 (Homo sapiens) (UniProt O15520). In words: compounds binding fibroblast growth factor 10 – biochemical, small-molecule microarray, 635 nm fluorescence, primary screen (AID 1102). Conditions: FGF10 binding, fluorescence 635 nm, higher = more signal.
Assay [6] deals with glycogen synthase kinase-3 (GSK3A per assay name; protocol says GSK3B). As to the kind of experiment: compounds binding glycogen synthase kinase-3 – biochemical, small-molecule microarray, 635 nm fluorescence, GSK3A, primary screen (AID 1103). Further: the record names both GSK3A and GSK3B. Conditions: fluorescence 635 nm, higher = more signal.
Assay [7] concerns the target Epidermal growth factor receptor (Homo sapiens) (UniProt P00533). In words: compounds binding epidermal growth factor receptor – biochemical, small-molecule microarray, 635 nm fluorescence, primary screen (AID 1104).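 Further: score merges 667 nm emission intensity with spot signal to noise over triplicate slides.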 The conditions noted are these: EGFR binding, higher = more signal.
For assay [8], the target named is Follistatin-related protein 3 (Homo sapiens) (UniProt O95633). As to the kind of experiment: compounds binding follistatin-related protein 3 – biochemical, small-molecule microarray, 635 nm fluorescence, primary screen (AID 1105).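 Further: score merges emission near 667 nm and signal to noise per printed spot across three slides.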 Conditions: FSTL3 binding, higher = more signal.
Assay [9] deals with Dickkopf-related protein 1 (Homo sapiens) (UniProt O94907). As to the kind of experiment: small molecules binding DKK1 protein – biochemical, small-molecule microarray, 635 nm fluorescence scan, primary screen (AID 1106).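 Further: score merges emission near 667 nm with signal to noise over three replicate slides.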 Conditions: higher = more signal.
Assay [10] concerns Inhibin beta A chain (activin A). In words: small molecules binding activin A – biochemical, small-molecule microarray, 635 nm fluorescence scan, primary screen (AID 1107).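 Further: mouse activin A protein probed at 4.33 µg/mL on printed slides; score merges bound-protein fluorescence near 667 nm with spot signal-to-noise.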 The conditions noted are these: INHBA, higher = more signal.
The subject of assay [11] is Human papillomavirus type 1a protein E7 (residues 44-93). In words: small molecules binding HPV E7 44-93 – biochemical, small-molecule microarray, residues 44-93, 635 nm fluorescence, primary screen (AID 1108).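 Further: E7 fragment applied at 1 µg/mL in TBST for 1 h at 4 C; score combines spot fluorescence with its signal to noise ratio.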 Conditions: fluorescence 635 nm, higher = more signal.
Assay [12] can be described thus: hepatitis C replication reporter changes, two-sided – Huh7 cells, luciferase reporter, HCV replication inhibitor project, primary screen (AID 1109).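 Further: huh7 hepatoma cells harbouring a luciferase neomycin HCV replicon reporter; luciferase luminescence as measure of HCV replicon replication; test concentration not given here.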 The conditions noted are these: Huh7 HCV replicon luciferase reporter, 48 h; higher = more signal.
For assay [13], the target named is Left-right determination factor 2 (Homo sapiens) (UniProt O00292). As to the kind of experiment: small molecules binding LEFTY2 protein – biochemical, small-molecule microarray, 635 nm fluorescence scan, primary screen (AID 1110). Conditions: higher = more signal.
Assay [14] deals with Calmodulin-1 (Homo sapiens) (UniProt P0DP23). As to the kind of experiment: small molecules binding calmodulin-1 with EGTA – biochemical, small-molecule microarray, Cy5-labelled CALM1, profiling panel (AID 1111).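 Further: labelled calmodulin applied in Tris saline Tween buffer holding calcium plus EGTA and DTT.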 The conditions noted are these: Cy5-CALM1 binding fluorescence, higher = more signal.
The target is the same in assay [15]. As to the kind of experiment: small molecules binding Ca-loaded calmodulin-1 – biochemical, small-molecule microarray, Cy5-labelled CALM1, plus calcium, artefact control for SMM control-protein annotation, profiling panel (AID 1112).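 Further: score merges spot fluorescence with signal to noise from triplicate slides.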 The conditions noted are these: Cy5-CALM1 binding fluorescence, higher = more signal.
Assay [16] in a line: probe aWnt5a binding to arrayed compounds – biochemical, biotinylated probe, 635/667 nm fluorescence, primary screen (AID 1113).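 Further: score merges 667 nm fluorescence intensity with signal-to-noise per printed feature.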 Conditions: small-molecule microarray, higher = more signal.
Assay [17] can be described thus: probe aShh binding to arrayed compounds – biochemical, biotinylated probe, 635/667 nm fluorescence, primary screen (AID 1114).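 Further: probe is biotin-labelled aShh protein from a stem cell growth factor screen; measures binding of labelled protein to compounds printed on the slide; score merges feature fluorescence at 667 nm with signal-to-noise.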 Conditions: small-molecule microarray, higher = more signal.
Assay [18] in a line: probe aNog binding to arrayed compounds – biochemical, biotinylated probe, 635/667 nm fluorescence, primary screen (AID 1115).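 Further: probe is biotinylated aNog protein used at 0.15 µg/mL for 1 h at 4 C; z-score combines 667 nm fluorescence of each spot with its signal to noise.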 Conditions: small-molecule microarray, higher = more signal.
Assay [19] addresses Torsin-1A-interacting protein 1 (Homo sapiens) (UniProt Q5JTV8). As to the kind of experiment: compound microarray binding of lysate hLAP1 – cell lysate, small-molecule microarray, COS7 lysate, 635/667 nm fluorescence, primary screen (AID 1116). The conditions noted are these: 635 nm fluorescence, higher = more signal.
Assay [20] has as its target Alpha-bungarotoxin (Bungarus multicinctus) (UniProt P60615). In words: compounds binding labelled alpha-BTX control protein – biochemical, small-molecule microarray, Alexa647 label, 635/667 nm fluorescence, artefact control for SMM control protein annotation, profiling panel (AID 1117). The conditions noted are these: alpha-BTX-A647 binding fluorescence, higher = more signal.

Dickkopf-related protein 1 (Homo sapiens), sequence (O94907 whole entry, looked up): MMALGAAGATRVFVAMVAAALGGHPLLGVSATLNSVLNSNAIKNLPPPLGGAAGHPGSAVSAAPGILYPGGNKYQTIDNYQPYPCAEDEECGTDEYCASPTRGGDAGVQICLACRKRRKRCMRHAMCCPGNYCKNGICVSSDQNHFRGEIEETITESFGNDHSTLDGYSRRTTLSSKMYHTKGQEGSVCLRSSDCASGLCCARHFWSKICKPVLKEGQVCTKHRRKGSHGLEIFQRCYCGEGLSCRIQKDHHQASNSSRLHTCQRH
Left-right determination factor 2 (Homo sapiens), sequence (O00292 whole entry, looked up): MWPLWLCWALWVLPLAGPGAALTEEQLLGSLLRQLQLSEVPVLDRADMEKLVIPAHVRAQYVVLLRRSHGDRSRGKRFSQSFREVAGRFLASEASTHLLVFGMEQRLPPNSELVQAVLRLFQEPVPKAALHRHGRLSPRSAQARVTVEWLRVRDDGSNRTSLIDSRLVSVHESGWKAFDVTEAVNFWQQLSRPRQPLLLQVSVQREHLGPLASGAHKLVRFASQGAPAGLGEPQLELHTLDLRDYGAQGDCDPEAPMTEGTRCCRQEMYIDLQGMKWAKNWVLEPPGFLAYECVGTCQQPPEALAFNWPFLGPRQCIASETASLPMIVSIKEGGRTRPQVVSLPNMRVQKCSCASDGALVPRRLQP
Fibroblast growth factor 10 (Homo sapiens), sequence (O15520 whole entry, looked up): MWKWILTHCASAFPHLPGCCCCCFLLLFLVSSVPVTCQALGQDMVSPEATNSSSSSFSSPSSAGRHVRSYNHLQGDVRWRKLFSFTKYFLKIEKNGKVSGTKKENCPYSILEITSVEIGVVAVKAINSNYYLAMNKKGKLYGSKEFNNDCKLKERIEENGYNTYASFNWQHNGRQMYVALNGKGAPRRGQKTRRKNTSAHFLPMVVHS
Follistatin-related protein 3 (Homo sapiens), sequence (O95633 whole entry, looked up): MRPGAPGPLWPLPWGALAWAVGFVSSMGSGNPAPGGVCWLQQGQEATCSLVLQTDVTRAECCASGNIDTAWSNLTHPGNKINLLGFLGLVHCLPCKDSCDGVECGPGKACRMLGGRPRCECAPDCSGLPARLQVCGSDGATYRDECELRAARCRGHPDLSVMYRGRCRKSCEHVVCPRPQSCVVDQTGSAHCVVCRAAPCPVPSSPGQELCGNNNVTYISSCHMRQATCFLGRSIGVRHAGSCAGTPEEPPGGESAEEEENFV
Torsin-1A-interacting protein 1 (Homo sapiens), sequence (Q5JTV8 whole entry, looked up): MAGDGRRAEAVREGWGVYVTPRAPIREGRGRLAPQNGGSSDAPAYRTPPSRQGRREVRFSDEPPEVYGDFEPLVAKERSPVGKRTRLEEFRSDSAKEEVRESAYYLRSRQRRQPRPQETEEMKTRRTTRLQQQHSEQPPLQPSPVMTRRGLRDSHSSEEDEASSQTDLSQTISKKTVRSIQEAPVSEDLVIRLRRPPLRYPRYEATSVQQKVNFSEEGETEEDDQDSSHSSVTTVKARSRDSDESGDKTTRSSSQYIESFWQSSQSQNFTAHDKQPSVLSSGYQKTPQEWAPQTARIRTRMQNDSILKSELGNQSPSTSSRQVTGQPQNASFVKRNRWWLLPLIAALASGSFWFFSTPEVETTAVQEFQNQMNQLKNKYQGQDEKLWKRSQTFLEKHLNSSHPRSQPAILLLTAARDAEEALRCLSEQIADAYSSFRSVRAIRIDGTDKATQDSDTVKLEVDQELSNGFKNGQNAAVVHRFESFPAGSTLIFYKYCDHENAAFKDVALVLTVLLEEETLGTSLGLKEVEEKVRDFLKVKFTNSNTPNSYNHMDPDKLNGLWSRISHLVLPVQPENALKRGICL
Epidermal growth factor receptor (Homo sapiens), sequence (P00533 whole entry, looked up): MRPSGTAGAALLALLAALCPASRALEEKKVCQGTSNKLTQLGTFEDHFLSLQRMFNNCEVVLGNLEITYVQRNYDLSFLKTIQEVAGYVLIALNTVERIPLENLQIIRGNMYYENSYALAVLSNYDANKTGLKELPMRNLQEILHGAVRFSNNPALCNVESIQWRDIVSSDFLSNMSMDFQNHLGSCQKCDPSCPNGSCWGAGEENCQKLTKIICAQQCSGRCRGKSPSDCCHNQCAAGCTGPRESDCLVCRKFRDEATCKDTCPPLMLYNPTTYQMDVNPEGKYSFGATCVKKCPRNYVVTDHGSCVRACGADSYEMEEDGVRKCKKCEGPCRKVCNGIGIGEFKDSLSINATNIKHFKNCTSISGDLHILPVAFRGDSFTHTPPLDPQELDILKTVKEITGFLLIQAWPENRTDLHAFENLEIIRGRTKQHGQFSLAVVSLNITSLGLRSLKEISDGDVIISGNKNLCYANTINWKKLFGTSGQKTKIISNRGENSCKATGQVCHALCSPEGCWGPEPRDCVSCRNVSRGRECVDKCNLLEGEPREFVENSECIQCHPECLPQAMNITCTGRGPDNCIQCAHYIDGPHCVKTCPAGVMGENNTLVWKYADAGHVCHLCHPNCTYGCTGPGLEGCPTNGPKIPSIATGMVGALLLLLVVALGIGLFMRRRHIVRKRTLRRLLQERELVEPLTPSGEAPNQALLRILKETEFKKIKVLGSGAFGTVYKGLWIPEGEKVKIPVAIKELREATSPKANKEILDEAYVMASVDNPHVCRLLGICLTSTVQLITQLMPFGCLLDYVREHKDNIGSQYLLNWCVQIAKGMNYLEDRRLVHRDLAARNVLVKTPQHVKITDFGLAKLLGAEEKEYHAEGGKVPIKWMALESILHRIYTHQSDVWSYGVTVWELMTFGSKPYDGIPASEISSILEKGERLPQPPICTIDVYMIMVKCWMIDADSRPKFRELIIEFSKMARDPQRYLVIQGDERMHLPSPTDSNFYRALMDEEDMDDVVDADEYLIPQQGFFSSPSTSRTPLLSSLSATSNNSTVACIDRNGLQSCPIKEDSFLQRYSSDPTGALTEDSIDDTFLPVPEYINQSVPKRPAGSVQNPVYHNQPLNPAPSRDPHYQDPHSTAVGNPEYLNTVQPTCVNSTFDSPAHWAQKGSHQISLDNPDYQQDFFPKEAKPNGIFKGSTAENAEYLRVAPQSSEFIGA
Alpha-bungarotoxin (Bungarus multicinctus), sequence (P60615 whole entry, looked up): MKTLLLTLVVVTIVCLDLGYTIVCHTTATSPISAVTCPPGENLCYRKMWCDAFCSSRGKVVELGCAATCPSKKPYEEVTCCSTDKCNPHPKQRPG

As to `CCN1C(=O)[C@H]2[C@H]3[C@H](O)C=CC(=O)[C@@H]3CC[C@H]2C1=O`, the composite z-score is 0.163 in [1]; -0.094 in [2]; -0.484 in [3]; 0.402 in assay [5]; 0.743 in assay [6]; 0.378 in assay [7]. In addition, the composite z-score is 0.548 in [8]; 0.444 in assay [9]; -0.114 in [10]; 0.907 in assay [11]; 0.503 in assay [13]; 0.0903 in assay [14]. Further, the composite z-score in assay [15] is -0.528; in assay [16] it was -0.126; in [17], -0.13; in assay [18] it was 0.0658; in [19] it was 0.694; in assay [20], 0.45. In addition, the z-score in assay [4] is 0.403 (inactive); in assay [12] it was 0.305.
Take `CCOC(=O)CCN1C(=O)[C@H]2[C@H]3[C@H](O)[C@H](O)CC(=NOCc4ccccc4)[C@@H]3CC[C@H]2C1=O`: the composite z-score in assay [1] was 0.174; in [2], -0.206; in assay [3], -0.608; in [5], 0.526; in assay [6], 0.597; in assay [7] it was 0.641. The composite z-score in assay [8] is 0.749; in [9], 0.4; in [10], 0.0727; in assay [11] it was -0.482; in assay [13], 0.591; in assay [14], -0.138. Moreover, the composite z-score in assay [15] was -0.848; in [16], -0.0125; in [17], -0.243; in [18], 0.107; in [19], -0.0594; in assay [20], 0.419. The figures for the z-score in assay [4] and in assay [12] were 0.0671 (inactive) and -1.08, respectively.
On to `CCOC(=O)[C@H](Cc1ccccc1)NC(=O)CCC1CC(OC(=O)NCc2ccc3c(c2)OCO3)CC2(CCCC(COC(=O)NCc3ccccc3)O2)O1` (stereo not given in full), for which the composite z-score in [1] was 0.403; in [2], -0.125; in assay [3] it was -0.468; in [5], 1.02; in [6], 0.78; in assay [7], 0.361. Further, the composite z-score in assay [8] was 1.02; in [9], 0.606; in assay [10], -0.303; in [11] it was 1.33; in assay [13], 0.619; in assay [14] it was 0.351. Besides, the composite z-score in assay [15] is -0.298; in assay [16], -0.128; in [17], -0.0793; in [18], 0.041; in [19], 0.183; in assay [20], 0.463. The z-score was -1.03 (inactive) in [4] and -1.08 in assay [12].
With `CC[C@@H](c1ccccc1)n1c(=O)n2n(c1=O)[C@H]1[C@H](O)[C@@H]3O[C@@H]3C(=NOCC=C(C)CCC=C(C)C)[C@H]1CC2`, the composite z-score in assay [1] was 0.785; in assay [2], -0.156; in assay [3], -0.359; in assay [5], 0.524; in assay [6], 0.412; in assay [7], 0.446. In addition, the composite z-score in [8] is 1.27; in assay [9], 0.916; in assay [10], 0.619; in assay [11], 1.21; in assay [13] it was 0.827; in assay [14], -0.0812. Besides, the composite z-score is -0.834 in assay [15]; -0.001 in assay [16]; -0.0866 in assay [17]; -0.136 in assay [18]; 0.215 in assay [19]; 0.0806 in assay [20]. The z-score in assay [4] is 1.95 (inactive); in assay [12], -3.62.
For the compound `CC(C)(C)N1C(=O)[C@H]2[C@H]3[C@H](O)[C@H](O)CC(=NO[C@@H]4O[C@H](CO)[C@@H](O)[C@H](O)[C@H]4O)[C@@H]3CC[C@H]2C1=O`, the composite z-score in [1] is 0.756; in assay [2], -0.393; in assay [3] it was -0.854; in assay [5], 0.522; in [6], 0.869; in [7], 0.768. Also, the composite z-score is 1.01 in [8]; 1.15 in assay [9]; 0.911 in assay [10]; 0.964 in assay [11]; 0.761 in assay [13]; -0.448 in assay [14]. Also, the composite z-score in assay [15] was -1.36; in assay [16], -0.0115; in [17], 0.111; in assay [18], -0.0144; in assay [19], 0; in assay [20], 1.28. Also, the z-score in assay [4] was 0.519 (inactive); in assay [12] it was -0.105.
With `CN1C(=O)[C@@]2(CCC(=O)OC(C)(C)C)N=C(c3ccc(OCCCO)cc3)O[C@H]2c2ccccc21`, the composite z-score in assay [1] came to 1.26; in assay [2], 0.0179; in [3], 0.457; in assay [5] it was 0.788; in [6], 1.33; in assay [7] it was 0.181. Besides, the composite z-score in assay [8] is 0.529; in assay [9], -0.0485; in [10], 1.03; in assay [11], 1.29; in [13] it was -0.057; in assay [14], 0.878. In addition, the composite z-score in [15] is -0.304; in [16] it was -0.096; in assay [17], 0.137; in assay [18] it was -0.539; in assay [19], 0.558; in assay [20], 0.721. The z-score in assay [4] was -0.0334 (inactive); in assay [12], -2.9.
